The target in assay [1] is Mast/stem cell growth factor receptor Kit (Homo sapiens) (UniProt P10721). To be noted: at 1 µM.
Assay [2] has as its system Mast/stem cell growth factor receptor Kit (Homo sapiens), P10721 [D816V]. To be noted: at 0.1 µM.
The test system is the same in assay [3]. To be noted: at 1 µM.
Assay [4] has as its system Mast/stem cell growth factor receptor Kit (Homo sapiens), P10721 [T670I]. To be noted: at 0.1 µM.
For assay [5] the test system is unchanged. To be noted: at 1 µM.
For assay [6], the system named is Mast/stem cell growth factor receptor Kit (Homo sapiens), P10721 [V560G]. To be noted: at 0.1 µM.
Mast/stem cell growth factor receptor Kit (Homo sapiens), P10721 [V560G], sequence (P10721 whole entry V560G): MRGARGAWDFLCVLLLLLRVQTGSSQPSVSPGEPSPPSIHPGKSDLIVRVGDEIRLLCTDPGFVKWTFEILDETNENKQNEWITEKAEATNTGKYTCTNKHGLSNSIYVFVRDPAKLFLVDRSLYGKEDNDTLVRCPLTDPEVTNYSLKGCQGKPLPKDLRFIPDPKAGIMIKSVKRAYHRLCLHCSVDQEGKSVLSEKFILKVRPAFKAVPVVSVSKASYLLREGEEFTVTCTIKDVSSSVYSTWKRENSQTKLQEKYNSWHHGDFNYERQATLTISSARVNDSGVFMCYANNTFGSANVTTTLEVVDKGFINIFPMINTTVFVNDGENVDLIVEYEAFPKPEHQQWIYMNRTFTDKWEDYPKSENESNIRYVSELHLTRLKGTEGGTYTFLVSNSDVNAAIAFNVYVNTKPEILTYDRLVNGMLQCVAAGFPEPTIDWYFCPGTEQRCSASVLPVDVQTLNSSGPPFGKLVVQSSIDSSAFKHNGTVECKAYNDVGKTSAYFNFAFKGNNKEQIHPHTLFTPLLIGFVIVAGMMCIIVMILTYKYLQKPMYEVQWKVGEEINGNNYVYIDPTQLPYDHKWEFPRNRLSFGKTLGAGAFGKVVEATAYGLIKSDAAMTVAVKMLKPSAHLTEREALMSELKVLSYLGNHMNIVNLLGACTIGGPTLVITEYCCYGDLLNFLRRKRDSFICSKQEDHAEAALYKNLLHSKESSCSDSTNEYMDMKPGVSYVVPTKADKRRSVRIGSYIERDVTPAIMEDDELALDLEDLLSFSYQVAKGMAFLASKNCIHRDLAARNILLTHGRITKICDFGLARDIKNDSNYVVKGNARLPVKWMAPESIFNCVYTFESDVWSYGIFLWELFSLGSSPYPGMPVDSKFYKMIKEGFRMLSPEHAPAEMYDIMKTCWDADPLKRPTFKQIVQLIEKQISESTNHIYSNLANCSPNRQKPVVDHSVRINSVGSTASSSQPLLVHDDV
The test system is the same in assay [7]. To be noted: at 1 µM.
Assay [8] deals with Tyrosine-protein kinase Lck (Homo sapiens) (UniProt P06239). To be noted: at 0.1 µM.
Tyrosine-protein kinase Lck (Homo sapiens), sequence (P06239 2-509 limits assumed): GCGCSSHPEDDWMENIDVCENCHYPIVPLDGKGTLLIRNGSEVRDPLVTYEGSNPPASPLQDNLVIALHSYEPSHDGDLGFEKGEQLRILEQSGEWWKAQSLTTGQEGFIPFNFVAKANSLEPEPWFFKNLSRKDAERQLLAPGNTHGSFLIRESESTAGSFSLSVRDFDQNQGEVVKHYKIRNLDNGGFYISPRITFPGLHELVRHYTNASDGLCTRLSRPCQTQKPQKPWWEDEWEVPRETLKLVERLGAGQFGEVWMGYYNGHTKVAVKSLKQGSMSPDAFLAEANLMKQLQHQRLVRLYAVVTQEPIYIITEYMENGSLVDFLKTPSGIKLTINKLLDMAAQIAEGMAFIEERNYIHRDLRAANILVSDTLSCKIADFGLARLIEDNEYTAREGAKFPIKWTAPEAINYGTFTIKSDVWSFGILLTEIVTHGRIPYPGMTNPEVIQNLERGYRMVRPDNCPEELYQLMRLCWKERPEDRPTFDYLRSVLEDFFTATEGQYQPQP
Assay [9] has the same target. To be noted: at 1 µM.
Assay [10] addresses Leukocyte tyrosine kinase receptor (Homo sapiens) (UniProt P29376). To be noted: at 0.1 µM.
Assay [11] shares this target. To be noted: at 1 µM.
Assay [12] has as its target Tyrosine-protein kinase Lyn (Homo sapiens) (UniProt P07948). To be noted: at 0.1 µM.
Assay [13] shares this target. To be noted: at 1 µM.
For assay [14] the target is unchanged. To be noted: at 0.1 µM. The source holds these as a separate data set.
The target is the same in assay [15]. To be noted: at 1 µM. The source holds these as a separate data set.
Assay [16] concerns the target T1, Tyrosine-protein kinase Mer (Homo sapiens) (UniProt Q12866).
T1 sequence (whole entry): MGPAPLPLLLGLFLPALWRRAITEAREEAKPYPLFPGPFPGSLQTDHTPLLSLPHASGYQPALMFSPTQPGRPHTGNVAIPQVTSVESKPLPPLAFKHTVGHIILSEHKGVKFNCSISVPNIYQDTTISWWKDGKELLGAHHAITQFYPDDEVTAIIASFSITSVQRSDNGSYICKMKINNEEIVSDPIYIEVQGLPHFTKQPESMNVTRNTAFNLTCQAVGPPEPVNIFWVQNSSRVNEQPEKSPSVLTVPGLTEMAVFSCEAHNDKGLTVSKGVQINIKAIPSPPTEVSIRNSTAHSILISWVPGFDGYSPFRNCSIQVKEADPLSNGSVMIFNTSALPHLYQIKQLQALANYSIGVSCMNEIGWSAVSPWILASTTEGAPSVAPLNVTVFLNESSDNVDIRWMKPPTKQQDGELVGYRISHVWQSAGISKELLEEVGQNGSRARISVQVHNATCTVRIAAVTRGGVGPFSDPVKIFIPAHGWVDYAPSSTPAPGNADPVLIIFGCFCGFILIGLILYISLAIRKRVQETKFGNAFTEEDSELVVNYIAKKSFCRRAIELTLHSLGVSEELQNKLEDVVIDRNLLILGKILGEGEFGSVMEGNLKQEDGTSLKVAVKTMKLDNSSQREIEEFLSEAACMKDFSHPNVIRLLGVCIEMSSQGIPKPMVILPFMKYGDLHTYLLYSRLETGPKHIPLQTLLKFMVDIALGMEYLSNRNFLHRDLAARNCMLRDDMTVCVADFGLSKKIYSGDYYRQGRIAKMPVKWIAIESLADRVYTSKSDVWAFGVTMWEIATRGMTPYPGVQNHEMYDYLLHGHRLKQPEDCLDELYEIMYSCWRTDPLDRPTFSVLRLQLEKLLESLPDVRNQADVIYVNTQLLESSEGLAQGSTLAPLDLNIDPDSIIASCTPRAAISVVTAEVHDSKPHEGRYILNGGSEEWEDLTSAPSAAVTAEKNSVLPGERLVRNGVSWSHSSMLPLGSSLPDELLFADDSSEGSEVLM
To be noted: at 0.1 µM.

Assay [17] has as its target T1, Tyrosine-protein kinase Mer (Homo sapiens). To be noted: at 1 µM.
For assay [18], the target named is Hepatocyte growth factor receptor (Homo sapiens) (UniProt P08581). To be noted: at 0.1 µM.
Hepatocyte growth factor receptor (Homo sapiens), sequence (P08581 whole entry): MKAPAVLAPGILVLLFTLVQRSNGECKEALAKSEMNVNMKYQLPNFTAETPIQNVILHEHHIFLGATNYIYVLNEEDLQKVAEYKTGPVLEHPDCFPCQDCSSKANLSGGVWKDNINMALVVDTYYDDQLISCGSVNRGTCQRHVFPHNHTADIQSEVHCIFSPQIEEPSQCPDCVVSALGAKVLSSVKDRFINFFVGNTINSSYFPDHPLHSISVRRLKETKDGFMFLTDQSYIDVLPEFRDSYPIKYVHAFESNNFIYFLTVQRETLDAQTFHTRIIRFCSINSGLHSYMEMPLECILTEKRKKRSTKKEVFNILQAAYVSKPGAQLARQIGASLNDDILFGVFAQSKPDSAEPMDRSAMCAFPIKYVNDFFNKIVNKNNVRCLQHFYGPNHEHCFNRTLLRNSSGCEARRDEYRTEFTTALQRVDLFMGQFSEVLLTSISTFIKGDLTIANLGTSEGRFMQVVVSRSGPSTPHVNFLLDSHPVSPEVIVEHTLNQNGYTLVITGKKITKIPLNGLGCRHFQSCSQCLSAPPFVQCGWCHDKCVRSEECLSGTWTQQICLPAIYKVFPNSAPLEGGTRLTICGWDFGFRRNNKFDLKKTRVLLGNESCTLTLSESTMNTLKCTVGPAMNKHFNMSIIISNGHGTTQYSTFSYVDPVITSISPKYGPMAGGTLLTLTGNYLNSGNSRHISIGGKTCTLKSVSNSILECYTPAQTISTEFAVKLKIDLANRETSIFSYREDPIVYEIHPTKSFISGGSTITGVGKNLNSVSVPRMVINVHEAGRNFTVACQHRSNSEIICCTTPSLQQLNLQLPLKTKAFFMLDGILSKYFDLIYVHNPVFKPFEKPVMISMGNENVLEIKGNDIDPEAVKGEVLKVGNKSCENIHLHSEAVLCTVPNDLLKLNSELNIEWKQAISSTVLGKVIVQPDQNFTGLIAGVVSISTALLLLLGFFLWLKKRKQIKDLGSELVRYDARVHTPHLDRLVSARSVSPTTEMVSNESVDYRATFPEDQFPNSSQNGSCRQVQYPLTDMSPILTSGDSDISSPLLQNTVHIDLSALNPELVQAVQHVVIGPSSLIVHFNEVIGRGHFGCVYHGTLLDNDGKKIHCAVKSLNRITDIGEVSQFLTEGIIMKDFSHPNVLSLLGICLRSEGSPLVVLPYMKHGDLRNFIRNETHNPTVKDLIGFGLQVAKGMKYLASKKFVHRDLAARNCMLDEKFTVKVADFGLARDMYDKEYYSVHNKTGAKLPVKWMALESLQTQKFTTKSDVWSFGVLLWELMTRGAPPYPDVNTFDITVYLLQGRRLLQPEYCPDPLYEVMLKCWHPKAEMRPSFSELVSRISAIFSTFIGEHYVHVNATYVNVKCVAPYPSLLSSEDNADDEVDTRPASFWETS
The target is the same in assay [19]. To be noted: at 1 µM.
The target in assay [20] is T2, Muscle, skeletal receptor tyrosine-protein kinase (Homo sapiens) (UniProt O15146).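 Note: values are mean inhibition of MuSK from the GSK PKIS kinase screening panel.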
T2 sequence (whole entry): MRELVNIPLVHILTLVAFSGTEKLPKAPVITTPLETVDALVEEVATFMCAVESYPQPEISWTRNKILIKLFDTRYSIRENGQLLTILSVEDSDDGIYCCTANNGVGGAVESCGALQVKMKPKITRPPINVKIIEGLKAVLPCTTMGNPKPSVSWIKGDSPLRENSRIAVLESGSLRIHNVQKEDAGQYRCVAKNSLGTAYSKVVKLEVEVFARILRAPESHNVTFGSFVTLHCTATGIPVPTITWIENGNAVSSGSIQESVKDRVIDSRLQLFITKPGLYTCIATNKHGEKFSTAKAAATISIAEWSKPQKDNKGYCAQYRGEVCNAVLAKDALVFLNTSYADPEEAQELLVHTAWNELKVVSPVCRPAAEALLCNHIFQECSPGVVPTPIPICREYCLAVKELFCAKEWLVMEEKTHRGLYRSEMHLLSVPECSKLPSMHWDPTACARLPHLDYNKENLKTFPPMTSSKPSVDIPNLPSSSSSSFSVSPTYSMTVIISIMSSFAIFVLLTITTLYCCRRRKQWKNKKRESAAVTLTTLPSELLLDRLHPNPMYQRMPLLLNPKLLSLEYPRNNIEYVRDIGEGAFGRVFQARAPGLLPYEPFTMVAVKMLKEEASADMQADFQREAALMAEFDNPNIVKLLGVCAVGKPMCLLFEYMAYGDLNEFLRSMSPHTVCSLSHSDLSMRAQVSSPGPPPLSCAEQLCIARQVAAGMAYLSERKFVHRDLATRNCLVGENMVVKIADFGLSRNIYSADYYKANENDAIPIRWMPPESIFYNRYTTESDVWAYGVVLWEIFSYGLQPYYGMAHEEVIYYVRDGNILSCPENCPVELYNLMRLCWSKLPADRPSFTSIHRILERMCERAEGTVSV
To be noted: at 0.1 µM.

This note sets out measurements from ChEMBL document CHEMBL1961873, “Compounds: GSK PKIS; Assays: Nanosyn kinase panel” (2012).

Leukocyte tyrosine kinase receptor (Homo sapiens), sequence (P29376 whole entry): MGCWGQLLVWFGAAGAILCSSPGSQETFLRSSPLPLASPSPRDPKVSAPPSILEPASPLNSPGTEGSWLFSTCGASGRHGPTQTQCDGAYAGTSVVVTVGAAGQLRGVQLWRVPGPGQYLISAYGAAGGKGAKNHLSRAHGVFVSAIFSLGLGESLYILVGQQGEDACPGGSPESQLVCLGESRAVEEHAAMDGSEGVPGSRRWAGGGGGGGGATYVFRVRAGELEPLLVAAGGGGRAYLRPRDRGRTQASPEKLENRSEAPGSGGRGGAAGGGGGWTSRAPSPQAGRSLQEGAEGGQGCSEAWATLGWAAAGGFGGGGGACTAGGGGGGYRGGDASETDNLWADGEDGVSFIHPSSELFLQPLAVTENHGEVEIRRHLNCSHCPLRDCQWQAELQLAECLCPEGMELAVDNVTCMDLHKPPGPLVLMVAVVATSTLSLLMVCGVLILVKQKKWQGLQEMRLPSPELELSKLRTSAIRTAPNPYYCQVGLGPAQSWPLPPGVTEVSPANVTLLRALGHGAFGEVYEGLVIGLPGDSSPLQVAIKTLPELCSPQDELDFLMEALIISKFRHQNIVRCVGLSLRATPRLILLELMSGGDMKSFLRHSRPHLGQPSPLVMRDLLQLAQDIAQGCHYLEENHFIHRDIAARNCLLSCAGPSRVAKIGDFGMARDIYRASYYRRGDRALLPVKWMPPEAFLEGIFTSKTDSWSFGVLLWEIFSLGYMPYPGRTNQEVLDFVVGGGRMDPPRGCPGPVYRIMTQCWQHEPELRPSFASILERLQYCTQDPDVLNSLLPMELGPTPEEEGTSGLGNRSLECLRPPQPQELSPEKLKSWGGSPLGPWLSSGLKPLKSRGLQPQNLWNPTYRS
Mast/stem cell growth factor receptor Kit (Homo sapiens), P10721 [T670I], sequence (P10721 whole entry T670I): as the sequence (P10721 whole entry V560G) above, with G560V, T670I counted along it
Tyrosine-protein kinase Lyn (Homo sapiens), sequence (P07948 2-512 limits assumed): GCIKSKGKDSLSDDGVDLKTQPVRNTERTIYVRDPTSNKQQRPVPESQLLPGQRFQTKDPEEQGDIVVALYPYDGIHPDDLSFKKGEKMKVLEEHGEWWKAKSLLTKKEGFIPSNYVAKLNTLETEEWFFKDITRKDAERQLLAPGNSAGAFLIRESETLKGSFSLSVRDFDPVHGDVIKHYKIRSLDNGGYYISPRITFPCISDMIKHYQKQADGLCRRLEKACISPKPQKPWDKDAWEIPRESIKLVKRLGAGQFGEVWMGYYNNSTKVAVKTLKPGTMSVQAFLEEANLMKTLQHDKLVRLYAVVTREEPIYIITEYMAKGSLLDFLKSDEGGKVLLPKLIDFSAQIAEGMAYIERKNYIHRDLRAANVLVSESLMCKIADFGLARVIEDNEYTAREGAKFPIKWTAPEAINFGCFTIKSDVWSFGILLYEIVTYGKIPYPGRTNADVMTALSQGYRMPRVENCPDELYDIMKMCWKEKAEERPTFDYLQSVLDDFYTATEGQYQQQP
Mast/stem cell growth factor receptor Kit (Homo sapiens), sequence (P10721 whole entry): as the sequence (P10721 whole entry V560G) above, with G560V counted along it
Mast/stem cell growth factor receptor Kit (Homo sapiens), P10721 [D816V], sequence (P10721 whole entry D816V): as the sequence (P10721 whole entry V560G) above, with G560V, D816V counted along it

On to `COc1ccc(-c2oc3ncnc(N)c3c2-c2ccc(NC(=O)Nc3cc(C(F)(F)F)ccc3F)cc2)cc1`, for which the inhibition (as a rule, the change of the read-out against control, counted positive when it falls) in [1] came to 96%; in assay [2], 2.85%; in assay [3], 5.19%; in [4], 11.8%; in assay [5], 88.3%; in assay [6], 25.5%. For the same molecule, the inhibition in [7] was found to be 78.6%; in assay [8], 21.1%; in assay [9], 83.9%; in assay [10] it was 4.21%; in assay [11] it was 11.2%; in assay [12], 48.4%. In addition, the inhibition came out at 94.8% in assay [13]; 43.3% in assay [14]; 93.2% in assay [15]; 11.7% in [16]; 66.5% in assay [17]; 9.34% in [18]. Moreover, the inhibition in assay [19] amounted to 63.2%; in assay [20] it was 96.6%.
For `c1cc(-c2cnn3nc(N4CCOCC4)ccc23)nc(NC2CC2)n1`, the inhibition in assay [1] turned out to be 20.9%; in [2], 0.53%; in assay [3], 4.82%; in assay [4] it was 7.12%; in assay [5], 3.28%; in assay [6], 4.27%. Further, the inhibition in assay [7] worked out at 5%; in assay [8] it was 1.31%; in assay [9], 3.4%; in assay [10], 2.15%; in [11], 6.33%; in [12], 3.58%. Besides, the inhibition in assay [13] is 2.39%; in assay [14], 2.01%; in [15], 3.12%; in [16], 1.15%; in assay [17], 6.24%; in assay [18] it was -2.37%. Further, the inhibition in [19] came to 2.41%; in assay [20], 4.2%.
Consider `COc1ccc(-c2cc(-c3c[nH]nc3-c3ccccn3)ccn2)cc1`, for which the inhibition is 9.66% in [1]; 4.3% in assay [2]; 11.7% in assay [3]; 4.24% in [4]; 4.17% in [5]; -1.03% in assay [6]. The inhibition in [7] was 2.87%; in assay [8] it was 2.68%; in [9] it was 5.16%; in [10] it was 5.4%; in assay [11], 5.89%; in assay [12], 6.64%. Besides, the inhibition in assay [13] is 15.2%; in assay [14], 3.87%; in [15] it was 11.2%; in assay [16], 1.3%; in assay [17] it was 2.69%; in [18], 8.94%. Moreover, the results for the inhibition in assay [19] and in [20] were 3.52% and 3.4%, respectively.
For the molecule `COC(=O)Nc1nc2ccc(Oc3ccc(NC(=O)Nc4cccc(Cl)c4)cc3)cc2[nH]1`, the inhibition in assay [1] is 90.8%; in assay [2], -0.72%; in assay [3], -1.6%; in [4], 22.5%; in assay [5], 57.1%; in assay [6], 69.5%. Also, the inhibition turned out to be 91.2% in [7]; 2.47% in assay [8]; 9.47% in [9]; 2.31% in [10]; 1.17% in [11]; 5.13% in [12]. The inhibition in assay [13] is 13.5%; in [14] it was 4.25%; in assay [15], 11.1%; in [16], 2.64%; in assay [17], 2.51%; in [18] it was 9.7%. The inhibition in assay [19] stood at 12.3%; in [20], 10.2%.
As for `CCn1c(-c2nonc2N)nc2c(C#CC(C)(C)O)nc(OC[C@H](N)c3ccccc3)cc21`, the inhibition in [1] is 1.58%; in assay [2], 1.78%; in [3] it was 10%; in assay [4], 0.36%; in assay [5] it was 0.72%; in [6] it was 3.28%. Besides, the inhibition is -0.5% in assay [7]; 2.85% in assay [8]; 3.65% in assay [9]; 5.32% in assay [10]; 17.1% in assay [11]; 4.19% in [12]. For the same molecule, the inhibition was found to be 4.52% in [13]; 2.36% in assay [14]; 4.2% in assay [15]; 5.78% in assay [16]; 3.59% in assay [17]; 6.32% in assay [18]. The inhibition in [19] was found to be 1.76%; in [20], 0.54%.
Consider `CN1CCC(n2cnc(-c3ccc(F)cc3)c2-c2ccnc(Nc3ccccc3)n2)CC1`, for which the inhibition in assay [1] is 6%; in [2], 1.84%; in [3] it was 2.39%; in assay [4], 3.38%; in assay [5] it was 1.42%; in assay [6], -1.35%. The inhibition in assay [7] came out at 4.06%; in assay [8], 4.17%; in assay [9] it was 20.5%; in [10] it was 2.75%; in [11], 1.97%; in assay [12], 4.88%. The inhibition is 23.3% in assay [13]; 2.82% in assay [14]; 13.9% in assay [15]; 0.46% in assay [16]; 6.83% in [17]; -0.26% in assay [18]. Besides, the inhibition in assay [19] turned out to be 9.59%; in assay [20], 1.28%.
